Measured values from PubChem BioAssay (NCATS).
Results filed as inconclusive are left out. Entries that show only a call come without a potency. Calls of active or inactive are those of the source. Calls come from the whole dose curve; as a rule, active = well fitted inhibition curve with a large enough effect; inconclusive = small, poorly fitted or top-dose-only effect; inactive = flat fitted curve, though single readings scatter.

The compounds below were run against Calcium and integrin-binding protein 1 (Homo sapiens) (UniProt Q99828) (assay: Primary qHTS for Identification of Calcium Integrin Binding Protein 1 (CIB1) Competitor (AID 1508620;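 note: GST tagged CIB1 binding a fluorescein labelled alphaIIb integrin peptide tracer; top concentration of the series differs between compounds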)). Conditions: CIB1-GST / FITC-alphaIIb peptide fluorescence polarization; series mostly up to 114 µM.
Sequence of Calcium and integrin-binding protein 1 (Homo sapiens) (Q99828 whole entry, looked up): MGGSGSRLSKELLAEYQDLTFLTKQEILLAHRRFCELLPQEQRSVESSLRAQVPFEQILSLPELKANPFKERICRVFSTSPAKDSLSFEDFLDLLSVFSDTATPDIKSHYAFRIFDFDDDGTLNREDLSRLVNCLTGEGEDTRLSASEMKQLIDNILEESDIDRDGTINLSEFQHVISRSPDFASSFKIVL
In short: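 CIB1-GST (1 uM final) and compound incubated 15 min at room temperature before adding FITC-alphaIIb peptide tracer (100 nM final). Competition for binding read by fluorescence polarization (ex 480, em 540) after another 15 min at room temperature.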

SMILES | Potency
CC1=C(C(=O)O[C@@H]2O[C@H](COC3OCC(O)C(O)C3O)[C@@H](O)[C@H](O)[C@H]2O)C(C)(C)CCC1 (stereo partly specified) | inactive
CC1(C)CC[C@]2(C(=O)O)CC[C@]3(C)C(=CCC4[C@@]5(C)CC[C@H](O[C@@H]6O[C@H](C(=O)O)[C@@H](O[C@@H]7OC[C@@H](O)[C@H](O)[C@H]7O)[C@H](O)[C@H]6O)C(C)(C)C5CC[C@]43C)C2C1O (stereo partly specified) | inactive
COC1=CC(=O)CC(C)C12Oc1cc(OC)cc(O)c1C2=O (stereo unspecified) | inactive
Nc1nc2c(ncn2[C@@H]2O[C@@H]3COP(=O)(O)O[C@H]3[C@H]2O)c(=O)[nH]1 | inactive
CCCCNc1ncc2c(-c3ccc(F)cc3)nn(CC3CCC(N)CC3)c2n1 (stereo unspecified) | inactive
NC1CCCCN(c2c(F)cc3c(=O)c(C(=O)O)cn(C4CC4)c3c2Cl)C1 (stereo unspecified) | inactive
COC(=O)c1ccc(OC(CO)C(O)c2ccc(O)c(OC)c2)c(OC)c1 (stereo unspecified) | inactive
COc1ccc([C@@H]2OC[C@H]3[C@@H]2CO[C@@H]3c2ccc(OC3OC(CO)C(O)C(O)C3O)c(OC)c2)cc1OC (stereo partly specified) | inactive
CC(=O)O[C@@H]1c2c(C)coc2C(=O)[C@@]23O[C@@H]2CC[C@H](C)[C@@]13C | inactive
COc1cc(O)cc(/C=C/c2ccc(O[C@@H]3O[C@H](CO)[C@@H](O)[C@H](O)[C@H]3O)cc2)c1 | inactive
CC[C@]1(O)CC2CN(CCc3c([nH]c4ccccc34)[C@@](C(=O)OC)(c3cc4c(cc3OC)N(C=O)[C@H]3[C@@](O)(C(=O)OC)[C@H](OC(C)=O)[C@]5(CC)C=CCN6CC[C@]43[C@@H]65)C2)C1 (stereo partly specified) | inactive
